Screening results (PubChem)
Shown are actives, neighbours in structure and some others; about 4.8% of the full set was active somewhere.
hcDAF12 agonist: H. contortus DAF-12 nuclear receptor activators, primary screen, cell-based, luminescence, HEK293, lit1-tk-luc reporter; HEK293 hcDAF-12 lit1-tk-luc reporter; 0% DMSO, 100% Δ7-dafachronic acid; activation, % at 6.8 µM; hit rate 1.4% among 370,000;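 active means activation above the mean of all tested compounds plus 3 SD, cut at about 5.5% in these data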
DAX1 inh-1: DAX1 (NR0B1) inhibitors, primary screen, cell-based, HEK293, Gal4-DAX1, luciferase luminescence; Nuclear receptor subfamily 0 group B member 1 (Homo sapiens), P51843; HEK293 Gal4-DAX1 luciferase reporter; inhibition, % at 6.75 µM; hit rate 0.99% among 340,000; AID 504766, 2011;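 active means inhibition above the mean over all tested compounds plus 3 SD, cut at about 4.2% in these data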;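 further: inhibition shows as a rise in luminescence from relieved DAX1 repression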
Target sequence (P51843 207-470 limits assumed): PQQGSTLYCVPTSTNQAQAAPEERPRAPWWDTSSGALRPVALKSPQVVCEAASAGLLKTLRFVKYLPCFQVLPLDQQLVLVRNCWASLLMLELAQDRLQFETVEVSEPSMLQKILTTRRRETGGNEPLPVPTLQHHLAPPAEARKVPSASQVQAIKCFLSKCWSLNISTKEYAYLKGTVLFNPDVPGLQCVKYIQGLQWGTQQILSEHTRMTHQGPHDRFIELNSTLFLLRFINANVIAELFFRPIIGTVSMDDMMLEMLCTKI
hgDAF-12 ag: H. glycines DAF-12 receptor agonists, primary screen, cell-based, luminescence, HEK293, GAL4 fusion, UAS-luciferase. Nuclear hormone receptor DAF-12 (Heterodera glycines), GAL4 fusion. HEK293 GAL4-hgDAF12 UAS-luciferase reporter, agonist luminescence; normalized to butyrate control. activation, % at 6.8 µM. hit rate 1.8% among 370,000;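 active means activation above a cutoff set at the mean of all screened compounds plus 3 SD, cut at about 10% in these data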
ssDAF-12 act: S. stercoralis DAF-12 nuclear receptor activators, primary screen, cell-based, luminescence, HEK293, GRIP1 co-expression, lit1-tk-luc. Nuclear hormone receptor DAF-12 (Strongyloides stercoralis). hit rate 1% among 370,000. AID 652126, 2013. activation, % at 6.8 µM. HEK293 ssDAF-12/GRIP1 lit1-tk-luc reporter; % of 3 µM dafachronic acid response;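 active means activation above the mean over all tested compounds plus 3 SD, cut at about 0.9% in these data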
DAX1 inh-2: DAX1 (NR0B1) inhibitors on StAR promoter, primary screen, cell-based, luminescence, SF-1 (NR5A1), full-length DAX-1; HEK293T StAR-luciferase reporter, SF-1/DAX-1 repression relief; inhibition, % at 6.8 µM; hit rate 1.1% among 370,000; AID 652010, 2013;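 active means inhibition above the mean over all tested compounds plus 3 SD, cut at about 3.6% in these data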;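 further: higher inhibition means more luminescence from relief of DAX-1 repression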
SMARCA2 act: SMARCA2 (BRM) function activators, primary screen, cell-based, luminescence, high throughput | MG213 cells, MMTV-luciferase reporter, dexamethasone, overnight | activation, % at 9.1 µM | hit rate 1% among 370,000 | AID 652017, 2013; in the data active means activation above about 7.8%
SMARCA2 act conf: SMARCA2 (BRM) function activators, confirmation, cell-based, luminescence, triplicate | shares compounds with SMARCA2 act | MG213 cells, MMTV-luciferase with dexamethasone, overnight; MG213 cells expressing E1A, Rb sequestered; DMSO wells 0%, reference activator 100% | activation, % at 9.1 µM | hit rate 30% among 3,500 | AID 652260, 2013;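 active means activation above its plate's cutoff, the mean activation of tested wells plus 3 SD, cut at about 7.9% in these data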
GAL4-VP16 Luc: GAL4-VP16 luciferase reporter activation, counter-screen for SMARCA2 (BRM) activator project, cell-based, pG5luc, luminescence, high throughput; shares compounds with SMARCA2 act; HEK293 GAL4-VP16 pG5luc reporter; scaled: DMSO wells 0%, SAHA wells 100%; activation, % at 9.1 µM; hit rate 41% among 3,500; AID 686939, 2013;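 active means activation above the solvent-only control well mean plus 3 SD, averaged across control plates, cut at about 5.2% in these data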
Each line names hits and unclear results; the compound was inactive in the other large screens (follow-up assays come after a bar, where shown).

O=C(OCc1c(-c2ccccc2)ncc2ccccc12)N1CCOCC1	SMARCA2 act 9.6 | SMARCA2 act conf inactive | GAL4-VP16 Luc inactive
COC(=O)C1=C(C)N(Cc2ccc(F)cc2)C(=S)NC1c1cccc(OC)c1 (configuration not stated)	SMARCA2 act 8.6 (no result: DAX1 inh-1) | SMARCA2 act conf inactive | GAL4-VP16 Luc inactive
Cc1ccc(C(=O)CSc2nc3ccccc3c(=O)[nH]2)cc1	SMARCA2 act 9.6 | SMARCA2 act conf inactive | GAL4-VP16 Luc inactive
O=C(Cc1cc(=O)[nH][nH]1)N/N=C/c1ccccc1C(F)(F)F	none (no result: DAX1 inh-1)
CCOc1ccccc1NS(=O)(=O)c1ccc2c(c1)n(C)c(=O)c(=O)n2C	SMARCA2 act 12.2 | SMARCA2 act conf inactive | GAL4-VP16 Luc inactive
O=c1c2ccccc2n(Cc2ccno2)n1[C@@H](Cc1ccccc1)Cn1cc(C2CCCC2)nn1	none (no result: DAX1 inh-1)
COc1ccc(C2=NN(S(C)(=O)=O)C(c3cccs3)C2)cc1 (configuration not stated)	SMARCA2 act 10 | SMARCA2 act conf 8.1 | GAL4-VP16 Luc 6.5
O=C(/C=C/Nc1ccc(F)c(Cl)c1)c1ccccc1	hcDAF12 agonist 6.3, SMARCA2 act 9.3 | SMARCA2 act conf inactive | GAL4-VP16 Luc 13.3
C/C(=N\NC(=O)c1cccc2ccccc12)c1cccs1	none
O=C(N/N=C/c1ccccc1C(F)(F)F)c1ccc(O)cc1	DAX1 inh-1 5.0, SMARCA2 act 8.3 | SMARCA2 act conf inactive | GAL4-VP16 Luc 9.4
N#C/C(=C/c1ccc(N2CCOCC2)o1)C(=O)Nc1ccccc1	hcDAF12 agonist 5.9, hgDAF-12 ag 11.2, SMARCA2 act 8.8 | SMARCA2 act conf inactive | GAL4-VP16 Luc 11.2
CC1=CN2C(=N)/C(=C/c3ccc(Sc4ccc(C)cc4)o3)C(=O)N=C2S1	none
CSc1oc(-c2ccco2)nc1S(=O)(=O)c1ccc(C)cc1	SMARCA2 act 9.2 | SMARCA2 act conf inactive | GAL4-VP16 Luc inactive
O=C(O)c1ccc(-c2noc(-c3ccccc3C(F)(F)F)n2)cc1	none
O=c1/c(=C/c2ccc([N+](=O)[O-])cc2)sc2n1CCCN=2	SMARCA2 act 8.7 | SMARCA2 act conf 12 | GAL4-VP16 Luc 13
CCN=C1NN=C(c2cc(C)n(CCc3ccccc3)c2C)CS1	none
Cc1ccc(SCC(=O)Nc2ccc(N3CCN(C)CC3)c(F)c2)cc1	SMARCA2 act 11 | SMARCA2 act conf inactive | GAL4-VP16 Luc inactive
Cc1nnc(NC(=O)c2cc(S(=O)(=O)N(C)C)ccc2N2CCCC2)s1	SMARCA2 act 9.1 | SMARCA2 act conf inactive | GAL4-VP16 Luc inactive
CCOC(=O)c1cnc2c(N=Nc3ccccc3)c(N)nn2c1N	ssDAF-12 act 0.9, SMARCA2 act 8.3 | SMARCA2 act conf 11 | GAL4-VP16 Luc 12
Cc1cccc(-c2ccc3[nH]c4c(c3c2)CCN2C[C@H]3[C@H](C)ON(C)[C@H]3C[C@@H]42)c1	none
COC(=O)c1cc(-c2cccs2)c(=O)n2c1CCC2	none (no result: DAX1 inh-1)
CCCCCCCCN1C(=O)[C@@H](CC(=O)NCc2ccc(OC)c(OC)c2)C[C@@]2(C(=O)OC)C1=C[C@H](COCc1ccccc1)O[C@@H]2C	none (no result: DAX1 inh-1)
O/N=C(/CCc1ccccc1)c1ccc2c(c1)OCCO2	hgDAF-12 ag 11, SMARCA2 act 12 | SMARCA2 act conf 12 | GAL4-VP16 Luc 12
O=C(OC12CCCN(C1)/C(=C/c1cccc(Cl)c1)C2)c1cccc(F)c1 (configuration not stated)	none (no result: DAX1 inh-1)
CN(Cc1ccccc1)c1nnc(N)s1	none
COc1cccc(C(=O)Nc2ccc3c(c2)C(=O)c2ccccc2C3=O)c1	SMARCA2 act 12 | SMARCA2 act conf inactive | GAL4-VP16 Luc 12
N/C(=N\OC(=O)c1ccc(Cl)cc1)c1ccc(Cl)cc1	none
CC1(C)CC(=O)C/C(=N\NC(=O)Cc2ccccc2)C1	SMARCA2 act 10 | SMARCA2 act conf inactive | GAL4-VP16 Luc inactive
CCn1c(SCc2c(F)cccc2F)nc2sc3c(c2c1=O)CCCC3	none (no result: DAX1 inh-1)
CCCCN1CC(COCc2ccccc2)Oc2cccc(Oc3ccc(SC)c(C)c3)c2S1(=O)=O (configuration not stated)	none (no result: DAX1 inh-1)
O=C1C2C3C=CC(C3)C2C(=O)N1c1ccc(-c2nc(-c3ccccc3)nc3ccccc23)cc1 (configuration not stated)	none (no result: DAX1 inh-1)
N#Cc1c(NC(=S)NC(=O)C2CCCC2)sc2c1CCCCC2	SMARCA2 act 13 | SMARCA2 act conf inactive | GAL4-VP16 Luc inactive
C[C@H](O)[C@@H]1CN2CCc3ccc(-c4ccc5c(c4)OCO5)cc3[C@@H]2C[C@@H]1N(C)C(=O)Nc1ccccc1	none (no result: DAX1 inh-1)
COc1ccc(N)c2c1C(=O)c1ccccc1C2=O	SMARCA2 act 8.3 | SMARCA2 act conf 16 | GAL4-VP16 Luc inactive
CCN(CC)C(=O)c1cc2c(=O)c3cc(F)ccc3oc2nc1C	SMARCA2 act 9.6 | SMARCA2 act conf inactive | GAL4-VP16 Luc inactive
COc1ccc(-c2nc3c(s2)CN(S(C)(=O)=O)CC3)cc1OC	none
C[C@@H]1[C@@H](O)C[C@@]2(C[C@H](O)c3cc(F)ccc3O2)O[C@H]1c1ccccc1Cl	none (no result: DAX1 inh-1)
CC(=O)Nc1ccc2nc(NC(=O)c3cccnc3)sc2c1	SMARCA2 act 11 | SMARCA2 act conf 10 | GAL4-VP16 Luc inactive
CCN(CCOC(=O)Nc1ccc(Cl)cc1)C(=O)Nc1ccc(Cl)cc1	none (no result: DAX1 inh-1)
Cc1ccccc1CS(=O)(=O)Cc1ccc(C(=O)Nc2cccc(Cl)c2F)o1	none (no result: DAX1 inh-1)
N#Cc1ccc(Cn2ccc3ccc(-c4ccc5ccn(C(=O)C6CCCCC6)c5c4)cc32)cc1	none (no result: DAX1 inh-1)
COc1cc(-c2nnc3sc(C4CCCCC4)nn23)cc(OC)c1OC	none (no result: hcDAF12 agonist, hgDAF-12 ag, ssDAF-12 act, DAX1 inh-2, SMARCA2 act)
COC(=O)C1CN(Cc2cn(CCC3OCCO3)nn2)CCS(=O)(=O)N1Cc1ccc(F)cc1 (configuration not stated)	none (no result: DAX1 inh-1)
Cc1nn(-c2ccc(F)cc2)c(Cl)c1/C=N/NC(=O)c1ccc(O)cc1	none
Cc1cc(C)cc(C(=O)NCC(=O)OCC(=O)N2CCCC2)c1	SMARCA2 act 8.5 | SMARCA2 act conf inactive | GAL4-VP16 Luc inactive
COc1ccc2c(c(-c3ccccc3)cn2C)c1-c1ccccc1	none (no result: DAX1 inh-1)
Cc1cc2c(nc1C)CCCN2S(=O)(=O)c1ccc(C(F)(F)F)cc1	none (no result: DAX1 inh-1)
